The text below walks through data of PubChem BioAssay AID2156 (Johns Hopkins Ion Channel Center, 2009).

Screen size: about 310,000 compounds; about 3,400 (1.1%) were called active. The list comes from a sample in which actives are over-represented; it also holds similar structures and randomly drawn compounds. Values without a mark were called inactive.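 The calls were made as follows: active = fluorescence ratio B-score at most minus 3 library SDs, with starting brightness B-score within 2 library SDs (cut at about -5.5 in these data); inactive = the rest, inconclusive results apart.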

In the assay the target is Potassium voltage-gated channel subfamily KQT member 2 (Rattus norvegicus) (UniProt O88943). Put plainly: rat KCNQ2 potassium channel inhibitors, primary screen, cell-based, CHO-K1, FluxOR thallium flux, B-score (AID 2156). Particulars: 20 min, at 10 µM; hits give low values.
Sequence of Potassium voltage-gated channel subfamily KQT member 2 (Rattus norvegicus) (O88943 whole entry, looked up): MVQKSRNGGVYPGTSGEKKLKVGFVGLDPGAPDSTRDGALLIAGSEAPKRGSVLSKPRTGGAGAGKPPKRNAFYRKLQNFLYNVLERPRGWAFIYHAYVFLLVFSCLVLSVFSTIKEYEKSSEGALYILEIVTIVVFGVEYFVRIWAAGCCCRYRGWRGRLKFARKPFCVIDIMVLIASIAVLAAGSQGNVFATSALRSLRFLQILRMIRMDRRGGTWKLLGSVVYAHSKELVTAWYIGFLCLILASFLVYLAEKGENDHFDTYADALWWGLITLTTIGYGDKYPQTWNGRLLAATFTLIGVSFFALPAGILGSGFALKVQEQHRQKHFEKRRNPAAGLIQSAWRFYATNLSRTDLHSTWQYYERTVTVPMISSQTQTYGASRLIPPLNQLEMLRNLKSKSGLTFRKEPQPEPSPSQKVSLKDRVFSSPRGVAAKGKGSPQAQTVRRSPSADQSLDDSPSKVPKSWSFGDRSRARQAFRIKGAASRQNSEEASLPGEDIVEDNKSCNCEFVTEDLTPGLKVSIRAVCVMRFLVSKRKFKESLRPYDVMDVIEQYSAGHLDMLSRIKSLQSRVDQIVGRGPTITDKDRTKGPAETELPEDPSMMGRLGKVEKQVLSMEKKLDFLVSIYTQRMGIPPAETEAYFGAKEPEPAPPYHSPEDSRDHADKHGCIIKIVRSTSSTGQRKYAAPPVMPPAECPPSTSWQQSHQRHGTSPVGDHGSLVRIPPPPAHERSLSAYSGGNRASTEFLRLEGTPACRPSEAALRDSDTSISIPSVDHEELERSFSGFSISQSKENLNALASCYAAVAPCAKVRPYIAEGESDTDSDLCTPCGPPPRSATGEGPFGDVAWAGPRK
Consider `Cc1ccc2nc(SCC(=O)Nc3cccc4ccccc34)nc(=O)n2c1`, for which the B-score is -0.48.

Consider `Cc1ccc(Cc2nnc(SCC(=O)Nc3ccccc3C)[nH]c2=O)cc1`, for which the B-score entry was “inactive”.

Turning to `CN(CC(=O)Nc1cccc(F)c1)C(=O)C1=COCCO1`, the B-score is -0.61.

Consider `C[C@H](NC(=O)c1ccccc1Cl)C(=O)OCCOc1cccc(Cl)c1`, for which the B-score is -6.72 (active).

With `Cc1cc(NC(=O)CSC2=NS(=O)(=O)c3cc(Cl)ccc3N2)no1`, the B-score was -0.31.

As for `Cc1ccc2cc(CCNC(=O)c3c(-c4ccccc4Cl)noc3C)c(=O)[nH]c2c1`, the B-score is -1.13.

On to `CNS(=O)(=O)c1cccc(C(=O)NC2CCCc3ccccc32)c1` (stereo not drawn), for which the B-score is -2.62.

On to `CCCC(=O)Nc1ccc(Cl)c(NC(=O)c2ccc(Br)o2)c1`, for which the B-score entry was “inactive”.

For `CC(Sc1nn(-c2ccc(Cl)cc2)c(=S)s1)C(=O)NCC1CCCO1` (stereo not drawn), the B-score was -0.45.

For the compound `Cc1ccc(S(=O)(=O)N2CCOCC2)cc1C(=O)Nc1ccccc1N1CCCC1`, the B-score is -6.63 (active).

`O=C(NCCS(=O)(=O)N1CCN(c2ccc(F)cc2)CC1)c1ccc2c(c1)OCO2`: the B-score entry is “inactive”.

As to `COc1ccccc1CCC(=O)NNC(=O)c1ccncc1`, the B-score is -1.15.

As to `COc1ccc(OCCCC(=O)OC(C)C(=O)Nc2ccccc2[N+](=O)[O-])cc1` (stereo not drawn), the B-score is -0.14.

With `Cn1nccc1C(=O)NC1CCCc2c1cnn2-c1ccccc1F` (stereo not drawn), the B-score result was “inactive”.

`CCN1C(=O)[C@H]2[C@@H](c3ccc(C)cc3)N3C(=O)N(c4cccc(Br)c4)C(=O)[C@@]3(CC)[C@H]2C1=O`: the B-score was -0.8.

For the compound `CCOc1ccc(N(CC(=O)NCC2CCCO2)S(=O)(=O)c2ccc(C)cc2)cc1` (stereo not drawn), the B-score is -0.74.

On to `Cc1ccc(S(=O)(=O)NCCC(=O)OCC(=O)N(C)c2ccccc2)cc1`, for which the B-score entry is “inactive”.

As to `Cc1ccc(CNC(=O)CN2CCN(Cc3ccc(Cl)cc3)C2=O)cc1`, the B-score is -0.18.

As for `CCCn1c(C)cc(/C=C(\C#N)C(=O)OCC(=O)N(C)c2c(N)n(Cc3ccccc3)c(=O)[nH]c2=O)c1C`, the B-score was -0.77.

For the compound `CCOC(=O)C1CCN(C(=O)COC(=O)C2CCN(S(=O)(=O)c3ccc4c(c3)OCCO4)CC2)CC1`, the B-score result is “inactive”.

Consider `Cc1ccc(S(=O)(=O)N2CCOCC2)cc1C(=O)NCc1ccc(F)cc1`, for which the B-score entry is “inactive”.

For the compound `CCN(CC)CCn1c2c(c(SCC(=O)Nc3nc4ccccc4s3)nc1=O)CCCC2`, the B-score was -0.49.

Turning to `COc1ccc(CN(C)C(C)C(=O)NC2CCCc3ccccc32)cc1` (stereo not drawn), the B-score is -6.8 (active).

In the case of `Cc1ccc(C)c(OCCC(=O)Nc2cccc(S(=O)(=O)N3CCCC3)c2)c1`, the B-score entry was “inactive”.

With `COc1ccc(Cl)cc1NC(=O)c1cccc(N2C(=O)C3CC=CCC3C2=O)c1` (stereo not drawn), the B-score is -0.4.

`CCN(C(=O)CSc1nnnn1-c1ccccc1OC)C1CCS(=O)(=O)C1` (stereo not drawn): the B-score is -0.06.

For `COc1ccc(OC)c(/C(C)=N\NC(=O)c2cc3cc(Cl)ccc3n2C)c1`, the B-score is -8.07 (active).

`Cn1c2ccccc2c2c(C(=O)N3CCN(c4ccc(F)cc4)CC3)cn(C3CCCC3)c(=O)c21`: the B-score was -5.96 (active).

As for `CCCCN(C)CCCNC(=O)c1cc(-c2cccs2)nc2ccccc12`, the B-score entry was “inactive”.

Turning to `CC(=O)Nc1cccc(C(=O)OCC(=O)NCc2cc(C)c(O)c(C)c2)c1`, the B-score entry is “inactive”.

Consider `CCOc1ccc(NC(=O)c2ccc(NC(=O)CN3C(=O)C(=O)N(CC(C)C)C3=O)cc2)cc1`, for which the B-score result was “inactive”.

Regarding `COc1ccccc1-n1ccnc(SCC(=O)NC2CCCCC2)c1=O`, the B-score entry was “inactive”.

In the case of `COc1ccc(CN(C)C(=O)CC(c2ccccc2)c2ccccc2)cc1`, the B-score was -2.95.

For the compound `CC(C)(C)Oc1ncc(Br)c(OC(C)(C)C)n1`, the B-score entry is “inactive”.

Consider `O=C(Nc1cccc(F)c1)NC1CCCCCCC1`, for which the B-score is -1.17.

On to `CCOC(=O)CN(C)Cc1c[nH]c2ccccc12`, for which the B-score result was “inactive”.

`O=C(NCc1ccccc1)C(c1ccccc1)N(C(=O)c1csnn1)c1ccc(F)cc1` (stereo not drawn): the B-score was -1.89.

Regarding `CCC(C)n1c(-c2cc(OC)c(OC)c(OC)c2)nc2nc3ccccc3nc21` (stereo not drawn), the B-score is -6.81 (active).

In the case of `Cc1cccc(-n2cc(CN3CCN(C(=O)c4ncn[nH]4)CC3)c(-c3cccc(F)c3)n2)c1`, the B-score is -8.35 (active).

`Cc1ccccc1NC(=O)NCC1CCN(Cc2cccc(Cl)c2)CC1`: the B-score result is “inactive”.

Take `O=C(Cc1ccccc1)n1nc(-c2ccccc2)nc1NCc1ccco1`: the B-score was -5.57 (active).

`O=C(COC(=O)Cc1ccccc1F)NNC(=O)c1ccc(Cl)cc1`: the B-score entry is “inactive”.

Regarding `CC[C@@]12C(=O)N(c3ccccc3)C(=O)N1[C@H](c1ccc(Br)cc1)[C@@H]1C(=O)N(C(C)(C)C)C(=O)[C@@H]12`, the B-score result is “inactive”.

On to `COc1ccc(-c2cc(C(=O)Nc3ccccc3O)c3ccccc3n2)cc1`, for which the B-score is -1.2.

In the case of `CC(OC(=O)C1CC(=O)N(Cc2ccccc2)C1)C(=O)Nc1ccccc1[N+](=O)[O-]` (stereo not drawn), the B-score result was “inactive”.

For `O=C(COC(=O)c1cccc(Cl)c1)Nc1ccc2[nH]c(=O)[nH]c2c1`, the B-score result is “inactive”.

Consider `CCc1noc(C)c1C(=O)Oc1ccc(N(C)S(=O)(=O)c2ccc(C)c(C)c2)cc1`, for which the B-score was -6.86 (active).

In the case of `CCOC(=O)C1=C(C)Nc2sc(C(=O)c3ccc(Br)cc3)c(N)c2C1c1ccc(C(=O)OC)cc1` (stereo not drawn), the B-score was -6.56 (active).

As to `COc1cccc(N2CC(NS(=O)(=O)c3cccs3)CC2=O)c1` (stereo not drawn), the B-score entry is “inactive”.

Take `Cc1ccc2nnn(Cc3cccc(C(C)(C)C)c3O)c2c1`: the B-score is -2.09.

As to `COc1ccc(/C(C)=N/NC(=O)CCC(=O)Nc2ccc(Cl)cc2Cl)c(OC)c1`, the B-score is -2.5.

For the compound `O=C(Nc1cn(-c2ccccc2)nc1-c1ccccc1)c1ccccc1`, the B-score is -2.94.

For `CC(=O)n1cc([C@@H]2C=C(C(=O)N3CCN(Cc4ccc5c(c4)OCO5)CC3)O[C@H](OCc3ccc(CO)cc3)C2)c2ccccc21`, the B-score was -6.49 (active).

With `COC(=O)C1=C(C)N(c2ccc(Br)cc2)C(=O)/C1=C\c1ccco1`, the B-score is -1.96.

`O=C(CSC1=NS(=O)(=O)c2cc(F)ccc2N1)Nc1ccccc1F`: the B-score entry is “inactive”.

As for `CC(C)CN(C(=O)Cn1c(=O)cnc2ccccc21)C1CCS(=O)(=O)C1` (stereo not drawn), the B-score is -1.5.

For the compound `Cc1ccccc1NC(=O)CNc1ccccc1N1CCCCC1`, the B-score is -5.56 (active).

In the case of `O=C(CNC(=O)C12CC3CC(CC(C3)C1)C2)OCC(=O)N1CCCCC1`, the B-score result was “inactive”.
